Measurements reported in PubChem BioAssay (NCI).
This is part of a sample that, as a whole, favours compounds with a hit. Of some 79,000 tested, about 15% had one in any assay. Unmarked numbers belong to inactive results. The source made the active and inactive calls. Cut-off read from the data, not from the text of the source: active = growth inhibition above about 70%; inactive = the rest.

How the values were obtained:
[1] = NCI Yeast Anticancer Drug Screen. Data for the rad50 strain (AID 155);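 note: 0% = growth of vehicle-only cultures of the same strain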; conditions: S. cerevisiae rad50 strain growth inhibition; at 50.0 µM; active compounds read high
Procedure, shortened: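 Yeast carrying a defined DNA repair defect were exposed to test compounds, and growth was compared with vehicle-treated controls to give percent inhibition.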

[2] = NCI Yeast Anticancer Drug Screen. Data for the mec2-1 strain (AID 157); conditions: S. cerevisiae mec2-1 strain, at 50.0 µM, active compounds read high
Procedure, shortened: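 Readout is yeast growth inhibition, normalised to vehicle-treated controls, in the mec2-1 strain exposed to compound.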

[3] = NCI Yeast Anticancer Drug Screen. Data for the sgs1 mgt1 strain (AID 161);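 note: 0% = growth of cultures given vehicle only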; conditions: S. cerevisiae sgs1 mgt1 strain, at 50.0 µM, active compounds read high
Procedure, shortened: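 Compounds are added to genetically altered yeast, and growth is compared with cultures given vehicle alone to give percent inhibition.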

[4] = NCI Yeast Anticancer Drug Screen. Data for the cln2 rad14 strain (AID 165);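 note: 0% = growth equal to vehicle treated cultures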; conditions: S. cerevisiae cln2 rad14 strain, at 50.0 µM, active compounds read high
Procedure, shortened: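 Relative to vehicle controls, growth inhibition of compound-treated cln2 rad14 yeast was recorded.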

[5] = NCI Yeast Anticancer Drug Screen. Data for the bub3 strain (AID 167); conditions: S. cerevisiae bub3 mutant strain, at 50.0 µM, active compounds read high
Procedure, shortened: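 Compounds were applied to a genetically altered yeast strain carrying a cell-cycle control defect. Growth inhibition was scored against vehicle-treated controls.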

[6] = NCI Yeast Anticancer Drug Screen. Data for the mlh1 rad18 strain (AID 175); conditions: S. cerevisiae mlh1 rad18 strain growth inhibition; at 50.0 µM; active compounds read high
Procedure, shortened: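 Test agents were incubated with a yeast strain of defined genotype (DNA damage repair defect). Inhibition of growth was derived by comparison with vehicle-exposed cultures.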

| Compound | growth inhibition [1] | growth inhibition [2] | growth inhibition [3] | growth inhibition [4] | growth inhibition [5] | growth inhibition [6] |
| --- | --- | --- | --- | --- | --- | --- |
| COc1ccc(/C=N/N2CN(C(C)C(=O)O)C(O)(CCl)N=C2N)cc1OC (centres undefined) | 0.95% | -8.95% | -3% | -27.4% | 5.1% | -1.5% |
| COc1cccc2c1c1ccc3c(c1n2C)C(=O)C=CC3=O | 23.6% | 22.6% | 21.9% | 11.2% | 4.85% | 20.6% |
| CC(C)CC(C)Cc1ccncc1 (centres undefined) | 0.4% | 1.65% | 24.8% | 11.8% | -1.65% | -5% |
| CN(C)C(=O)c1cccc(C2CCCCC2)c1O | -10.8% | 1.85% | 14.6% | -81.4% | -18.6% | -14.7% |
| CC(=O)NCCc1ccc(C(=O)O)cc1 | -17% | -1% | 2.2% | -34.2% | -11.4% | 3.65% |
| COc1cccc2c1C(=O)C=CC2=O | 76.8% (active) | 80.7% (active) | 84.3% (active) | 87.2% (active) | 87.2% (active) | 91.8% (active) |
| Cc1cc([N+](=O)[O-])ccc1NC(=O)C(Br)C(Br)C(=O)O (centres undefined) | 31.1% | 64.5% | 75.9% (active) | 15.8% | 75.8% (active) | 49.1% |
| C[n+]1nc([O-])oc1-c1ccccc1 | 4.5% | 3.05% | 11.4% | -3.65% | -4.6% | 6.3% |
| C=C(C)C(=O)OCCOCCOCCOC(=O)C(=C)C | 8.4% | -19.2% | -9.75% | 3% | -7.7% | 4.5% |
| COc1ccc(C(=CCC(C)C2CCC3[C@@H]4C(OC(C)=O)CC5CC(OC(C)=O)CC[C@]5(C)C4CC(OC(C)=O)[C@]23C)c2ccc(OC)cc2)cc1 (some centres undefined) | 1.2% | 1.4% | -7.9% | 13.5% | 24.1% | -6.05% |
| Cc1ccc(CNC(=S)Nc2ccc(F)cc2)c(C)c1 | -7.6% | 30.1% | 30.4% | -24.7% | 46.1% | 27.4% |
| O=C(Cc1ccccc1)NCO | 2.95% | 6.35% | -9.6% | -52.4% | -3.5% | 4.6% |
| C1=C(c2ccccc2)c2ccccc2CC1 | -10.3% | -7.25% | -0.35% | -3.45% | 2.2% | 3% |
| CC(=O)Oc1ccc2c(c1)CC[C@@H]1C2[C@@H](O[N+](=O)[O-])C[C@@]2(C)C1CC[C@@H]2O[N+](=O)[O-] (some centres undefined) | 24.4% | 7.9% | 15.2% | 10.1% | 10.1% | 14.8% |
| Nc1ccc2ccccc2c1N=Nc1ccc(/C=C/c2ccc(N=Nc3c(N)ccc4ccccc34)cc2S(=O)(=O)O)c(S(=O)(=O)O)c1 | 23.4% | 18.2% | 62% | 7.1% | 31.9% | 53.4% |
| CCCCCN(C(=O)c1ccccc1C(=O)N(CCCCC)c1ccccc1)c1ccccc1 | 15.3% | 7.85% | 15.8% | 30.6% | 3.4% | 42% |
| CC1c2nc(N)nc(N)c2CN1C(=O)c1ccccc1 (centres undefined) | 3.25% | -5.7% | -18.9% | -13.6% | -8.85% | -0.85% |
| COCCOCCOCCOC(C)=O | 21.6% | 12.4% | 8.3% | 6.2% | -5.3% | -0.65% |
| COc1cc(C(=O)Oc2c(C(C)=O)sc3c2c(=O)n(-c2ccccc2)c(=S)n3-c2ccccc2)cc(OC)c1OC | 19.7% | -5.8% | 8.45% | -13.7% | 17.9% | 22.5% |
| O=C1N(c2ccccc2)C(=O)C2(SC=NN2Cc2ccccc2)N1c1ccccc1 (centres undefined) | -7% | 2% | -18.6% | 8.2% | 11.8% | 10.7% |

| Compound | growth inhibition [1] | growth inhibition [2] | growth inhibition [3] | growth inhibition [4] | growth inhibition [5] | growth inhibition [6] |
| --- | --- | --- | --- | --- | --- | --- |
| O=c1[nH]c(=O)n(CCCCOc2ccccc2)cc1-c1ccccc1 | 3.75% | 10.2% | 19.6% | 0.7% | 12.1% | 5.9% |
| Nc1nc2c(c(-c3ccc(Cl)cc3)n1)CN(c1ccc(Br)cc1)C2=O | 40.5% | 0.8% | -4.85% | 12.7% | -3.1% | 11.9% |
| O=[N+]([O-])c1ccc(Cc2ncnc3c2ncn3C2OC(CO)C(O)C2O)cc1 (centres undefined) | 5.1% | -13.2% | -16.4% | -0.95% | 2.15% | -18.9% |
| CC1CCOC(c2ccccc2Cl)O1 (centres undefined) | -25% | 14.1% | -4.55% | -12.1% | -9.3% | 5% |
| Oc1cccc2c(NC(=S)Nc3ccccc3)cccc12 | 37.2% | 22.8% | 18.2% | 15.5% | 39.5% | 32.9% |
| COc1ccc(/C=C2\CCC/C(=C\c3ccc(O)c(CN4CCCCC4)c3)C2=O)cc1 | 89.2% (active) | 85.5% (active) | 91.2% (active) | 83% (active) | 89.1% (active) | 91.2% (active) |
| COC(=O)/C=C/CCCC1CCCCC1 | -7.8% | -3.85% | 4.9% | 0.45% | -14.9% | -13.9% |
| CC(=O)OCC(=O)[C@@]1(O)CC[C@H]2[C@@H]3C[C@@H](C)[C@@]4(O)CC5(CC[C@]4(C)[C@H]3[C@@H](O)C[C@@]21C)OCC(C)(C)CO5 | 0.35% | 16.2% | 27.1% | 28.6% | -6.2% | -11.2% |
| O=C1c2cccnc2C(=O)C2CC3=C(CCCC3)CC12 (centres undefined) | 97.9% (active) | 97.4% (active) | 96.9% (active) | 88.2% (active) | 97.4% (active) | 98.5% (active) |
| COc1cc(O)c(C(=O)CC(C)=O)c(OC)c1 | -14.9% | -14.8% | -3.7% | -0.9% | 10.9% | -11.7% |
| CCOC1(c2ccccc2)NC(=O)NC1(OCC)c1ccccc1 (centres undefined) | 14.2% | 5.75% | 18% | -20.1% | 0.05% | -9.6% |
| CCOC(=O)C1(C)CCC(C(C(=O)O)C(=O)O)CC1=O (centres undefined) | -10.5% | 9.95% | 13.7% | 20.2% | 21.4% | -12.5% |
| C=CCSc1nc2c(=O)[nH]cnc2n1C1OC(CO)C(O)C1O (centres undefined) | -7.35% | 4% | -3.1% | -0.35% | -8.1% | -12.7% |
| Cc1ccc(N2C(=O)/C(=C3\Sc4c(nc(C)n(C)c4=O)N3c3ccccc3)SC2=S)cc1 | -20.9% | -31.4% | -7.3% | -58.5% | -32.5% | -26.8% |
| CCNC(CCCC1CCCCC1)C(=O)O (centres undefined) | -0.9% | -18.4% | -3.5% | -27.2% | -18.5% | 4.7% |
| O=C1NC2(O)C(=O)c3ccccc3C2(O)N1 (centres undefined) | -8.65% | -10.2% | -27.9% | 5.8% | -17.3% | 0.55% |
| CCOC(=O)N1N=C(c2ccccc2)OC2(N3CCOCC3)CCC(C(C)(C)C)CC12 (centres undefined) | 12.8% | 5.1% | 4.6% | 5% | -3% | -2.4% |
| CCN(CC)CCC(C(=O)O)(c1ccccc1)C1(O)CCCC1 (centres undefined) | -7.5% | -13.3% | -7.9% | -26.8% | 7.1% | -25.9% |
| OCCSCCCCCCSCCO | 6.95% | 1.7% | 5.85% | 10.6% | 2.7% | 5.8% |
